# Bioassay records as filed in PubChem BioAssay.
# p53 reactivation – qHTS assay for re-activators of p53 using a Luc reporter. H1299 p53-A138V BP100-luciferase reporter, luminescence, 24 h. Potency, µM (top dose mostly 92.2 µM), without a hit: top-dose activity change, positive = activation, most hits filed as activators. hit rate 0.063% among 320,000; also: potency is read from the fitted curve at half-maximal effect; % of control where 0% means no effect; nearly all actives have a fitted effect of over 45% in size
#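 H1299 (p53-null), stable ts p53-A138V + BP100-Luc; 1000 cells/well, Opti-MEM/10% FBS; cpd 4 pt, 1:5; 24 h, 37 deg C, 5% CO2; detection reagent 10 min RT; luminescence.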
# RORgamma inh – qHTS for inhibitors of ROR gamma transcriptional activity; Drosophila S2 Gal4-RORgamma UAS-luciferase reporter, 20 h; Nuclear receptor ROR-gamma (Mus musculus), P51450; Potency, µM (top dose mostly 53.6 µM), for inactives: at the highest dose activity change, negative = inhibition, usual class: inhibitors; AID 2551, 2010; hit rate 5.4% among 310,000; also: potency is read from the fitted curve at half-maximal effect; % is scaled to controls: 0 for no effect and ±100 for the full control effect; nearly all actives have a fitted effect of over 60% in size
# Target sequence (P51450 whole entry, looked up, the tested form may be a part): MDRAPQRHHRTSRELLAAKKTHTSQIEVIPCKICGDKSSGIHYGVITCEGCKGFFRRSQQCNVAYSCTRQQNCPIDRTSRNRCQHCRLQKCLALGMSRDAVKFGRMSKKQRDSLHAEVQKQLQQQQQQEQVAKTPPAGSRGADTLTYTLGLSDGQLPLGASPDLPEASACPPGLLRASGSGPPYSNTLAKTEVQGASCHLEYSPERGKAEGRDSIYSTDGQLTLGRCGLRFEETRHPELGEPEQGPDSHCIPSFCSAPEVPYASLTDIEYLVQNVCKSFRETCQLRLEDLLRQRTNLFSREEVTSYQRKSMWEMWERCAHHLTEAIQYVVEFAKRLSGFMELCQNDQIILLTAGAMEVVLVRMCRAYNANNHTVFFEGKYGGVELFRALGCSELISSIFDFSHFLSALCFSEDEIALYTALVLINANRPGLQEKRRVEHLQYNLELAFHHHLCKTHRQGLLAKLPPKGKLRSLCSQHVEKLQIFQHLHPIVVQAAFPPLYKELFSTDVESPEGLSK
#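 Schneider cells (Drosophila), stable Gal4 DBD–ROR gamma + UAS-luc; 1 hr cmpd preincubation; Cu2+ induction 700 uM final; 20 hr ambient; luminescence.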
# CtBP-E1A inh – qHTS Assay for Inhibitors of the CtBP/E1A Interaction | AlphaScreen GST-E1A/His-CtBP binding, 1536-well; hits give low values | AID 651724, 2012 | CtBP / adenovirus E1A interaction (AlphaScreen) | activity change, % (test concentration not listed) | hit rate 0.49% among 340,000; in the data active = activity change below about -65%; inconclusive = mostly about -30% to -63%; also: % is scaled to controls: 0 for no effect and ±100 for the full control effect
#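 GST-E1A and His-tagged CtBP (125 nM each as 5X stock) were preincubated with pin-transferred compound for 2 h at 37 °C in the dark, then glutathione donor and nickel acceptor beads were added for 1 h before AlphaScreen reading.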
# Gal4-VP16 FLuc – VP16 counterscreen qHTS for inhibitors of ROR gamma transcriptional activity; Drosophila S2 Gal4-VP16 UAS-luciferase, luminescence, 20 h; Potency, µM (doses to about 53.6 µM), for the others: at the highest dose activity, negative = inhibition, hits mostly inhibitors; hit rate 3.5% among 310,000;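 also: Gal4-VP16 expression switched on by copper sulfate through the metallothionein promoter; potency is read from the fitted curve at half-maximal effect; % is scaled to controls: 0 for no effect and ±100 for the full control effect; nearly all actives have a fitted effect of over 50% in size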
# Six1-Eya2 blk – qHTS Assay for Inhibitors of the Six1/Eya2 Interaction. Homeobox protein SIX1 (Homo sapiens) + Protein phosphatase EYA2 (Homo sapiens), …. AlphaScreen GST-Six1/His-Eya2 binding, biochemical; hits give low values. activity change, % (test concentration not listed). hit rate 0.56% among 360,000; in the data active = activity change below about -65%; inconclusive = mostly about -30% to -63%; also: % is scaled to controls: 0 for no effect and ±100 for the full control effect
#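 AlphaScreen with GST-Six1 and His-Eya2 (5X mix: 250 nM and 500 nM), glutathione donor and nickel acceptor beads; buffer 50 mM Tris pH 8.0, 300 mM NaCl, 1 mM TCEP; 1 h at 37 C in the dark.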
# Starred values were filed as active, the others as inactive; ? = inconclusive; nt = no result given; [ ] = another dose, or the depositor's remark. Only some compounds are listed: those with a hit (about 5.4% of all), similar ones and a draw of the others. Unless noted, calls follow the shape of the dose curve; as a rule, active = well fitted curve in the direction sought with a large enough effect; inconclusive = small, poorly fitted or top-dose-only effect, or another doubt; inactive = no such curve, though single readings can be large; an effect the other way counts as inactive or inconclusive.
SMILES,p53 reactivation,RORgamma inh,CtBP-E1A inh,Gal4-VP16 FLuc,Six1-Eya2 blk
Cc1ccc(C(=O)NC(=S)/C=C2\N(C)c3ccccc3C2(C)C)cc1,?,7.08µM*,-81.1*,5.62µM*,-75.4*
CCC1CCCCN1CCn1c(=S)[nH]c2cc(OC)c(OC)cc2c1=O (configuration not stated),-0.3%,10µM*,-6.7,-14.1%,-6.5
COc1ccc(/C=N/Nc2nc(C)cc(-c3ccccc3)n2)cc1OC,-38.5%,11.2µM*,-3.0,?,-1.8
CC(C)CCN1NC2(CCCC(C)C2)NC1=S (configuration not stated),-2.1%,7.08µM*,-3.6,-29.7%,0.3
C/C(=N\NC(=S)NCc1ccccc1)c1ccc(Cl)s1,8.1%,1.41µM*,-0.2,8.91µM*,-7.8
O=C(COC(=O)c1cccc(Br)c1)NC1CCCCCCC1,nt,nt,5.8,nt,9.0
O=C(NN=C1CCCC1)c1cc(Br)ccc1O,12.7%,?,-4.0,?,-10.3
CC1=NN(C(=O)c2ccccc2Cl)C(O)(c2ccccc2)C1 (configuration not stated),-37.5%,6.31µM*,-0.7,7.08µM*,7.1
CCn1c(C)cs/c1=N\C(=S)Nc1ccccc1C,6.9%,2.24µM*,-1.9,5.62µM*,0.0
COc1ccc(C(=O)NNC2CC(=O)N(Cc3ccc(Cl)cc3)C2=O)cc1OC (configuration not stated),-3.6%,?,-15.6,7.08µM*,-4.3
OCC1OC(n2cnc3c(SCc4ccccc4)nc(F)nc32)C(O)C1O (configuration not stated),nt,nt,10.9,nt,1.7
c1ccc2[nH]c(NN=C3CCCCCC3)nc2c1,2.9%,11.2µM*,-6.9,?,-7.5
CC1CCCN(C2=C(NS(=O)(=O)c3ccc(Br)cc3)C(=O)c3ccccc3C2=O)C1 (configuration not stated),nt,-23.7%,?,?,-3.5
COC(=O)Cc1ccc(NC(=O)c2ccc3c(c2)C(=O)N(Cc2cccnc2)C3=O)cc1,-0.1%,15.0%,-23.8,?,-5.8
CCCN(CCC)c1nc(-c2ccccn2)nc2ccccc12,3.0%,3.55µM*,?,5.01µM*,?
O=C(CC(=O)NCc1ccc(Cl)cc1)NCc1ccccc1,0.0%,14.3%,2.0,5.1%,-3.9
CNC(=S)Nc1cccc(C(C)=O)c1,9.8%,-13.8%,2.5,0.4%,3.1
CC(C)=CCOc1c2ccoc2c(OCC=C(C)C)c2oc(=O)ccc12,0.8%,nt,8.8,nt,21.6
CC(=O)Nc1ccc(Nc2cc(C)nc3c(-c4ccccc4)cnn23)cc1,35.1%,12.6µM*,17.7,7.94µM*,16.0
Cc1cc(Br)ccc1NC(=O)CN(C)C(=O)c1cccc(S(=O)(=O)N2CCN(C)CC2)c1,nt,nt,-0.7,nt,1.6
CCOc1cc(/C=N/Nc2nc(N3CCCC3)nc(N3CCCC3)n2)ccc1O,-2.5%,5.62µM*,?,5.01µM*,?
O=Cc1ccc(OC2C=CC(c3ccccc3)OC2CO)cc1 (configuration not stated),nt,1.3%[10 µM],nt,2.2%[10 µM],nt
Cc1ccc(-c2cc(C(=O)N/N=C/c3ccc([N+](=O)[O-])o3)c3ccccc3n2)o1,20.1%,12.6µM*,-24.1,?,?
CCOc1ccc(N)c(SSc2cc(OCC)ccc2N)c1,?,7.94µM*,nt,6.31µM*,?
COc1ccc(NC(=O)/C(C#N)=C/c2ccc(-c3ccc(Cl)c(C(=O)O)c3)o2)cc1,17.7%,11.2µM*,?,?,-1.2
CC[C@@]1(O)C(=O)OCc2c1cc1n(c2=O)Cc2cc3c([N+](=O)[O-])cccc3nc2-1,nt,?,nt,0.631µM*,nt
CSCCC(=O)Nc1nc(-c2ccccn2)cs1,9.2%,12.6µM*,-3.8,-18.1%,-71.4*
Cc1ccc(SCCNC(=S)Nc2ccc(C)c(C)c2)cc1,-4.1%,4.47µM*,-21.7,8.91µM*,-16.5
O=C(CSc1ncccn1)N1CCN(S(=O)(=O)c2ccccc2)CC1,7.6%,0.4%,-14.9,0.2%,2.4
